The text below walks through data of PubChem BioAssay (NCATS).

Molecules are shown by their SMILES. Inconclusive results are not listed. The source made the active and inactive calls. The call rests on the fitted dose curve; in most records, active means well fitted curve in the direction sought with a large enough effect in the signal ratio, with a control signal flat (not every such curve was filed as active); inconclusive means small, poorly fitted or top-dose-only effect, or effect the other way, or a change in a side signal; inactive means no such curve, though single readings can be large or run the other way; the % refers to the signal ratio.
On the % scale 0 is the no-effect control and ±100 the full control effect.

Chain of Estrogen receptor (Homo sapiens) (P03372 whole entry, looked up): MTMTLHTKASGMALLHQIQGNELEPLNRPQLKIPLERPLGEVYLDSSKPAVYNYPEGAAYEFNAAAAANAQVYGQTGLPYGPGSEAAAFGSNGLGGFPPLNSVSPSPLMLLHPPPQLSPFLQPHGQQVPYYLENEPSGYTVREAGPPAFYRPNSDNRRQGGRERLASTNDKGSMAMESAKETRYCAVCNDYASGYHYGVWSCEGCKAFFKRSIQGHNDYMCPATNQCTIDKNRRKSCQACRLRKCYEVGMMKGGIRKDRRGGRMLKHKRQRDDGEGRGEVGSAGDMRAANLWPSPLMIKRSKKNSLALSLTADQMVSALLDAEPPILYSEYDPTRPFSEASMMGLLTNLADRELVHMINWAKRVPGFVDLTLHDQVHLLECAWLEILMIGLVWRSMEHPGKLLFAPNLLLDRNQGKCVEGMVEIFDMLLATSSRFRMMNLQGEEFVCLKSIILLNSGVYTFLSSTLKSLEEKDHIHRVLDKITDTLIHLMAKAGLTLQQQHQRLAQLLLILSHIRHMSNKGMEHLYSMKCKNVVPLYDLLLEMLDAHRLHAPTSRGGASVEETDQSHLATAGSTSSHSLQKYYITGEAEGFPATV

The experiment has as its target Estrogen receptor (Homo sapiens) (UniProt P03372). Nature of the experiment: qHTS assay for small molecule antagonists of estrogen receptor alpha signaling (AID 588513). The conditions noted are these: ER-alpha-UAS-bla HEK293, beta-lactamase ratio, antagonist mode; series mostly up to 76.9 µM; activity, negative = inhibition: at the top concentration. The essentials:
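ER-alpha-UAS-bla GripTite HEK 293 cells in 2% charcoal/dextran-treated FBS medium; compounds titrated (1:2, duplicate), then stimulated with 0.5 nM 17-beta-estradiol for 18 h at 37C. CCF4 beta-lactamase fluorescence; Hill-fit IC50 and efficacy.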
(In general: In qHTS, concentration-response curves come from the screen itself.)
In the case of `c1ccc2occc2c1`, the Potency entry was “inactive”. `O=C(O)COc1nc(Cl)c(Cl)cc1Cl`: the “activity, negative = inhibition” value was -3.75% (inactive).

`O=S(=O)(c1ccc(Cl)cc1)c1ccc(Cl)cc1`: the Potency entry was “inactive”. In the case of `c1cc2ccc3cccc4ccc(c1)c2c34`, the Potency entry is “inactive”. For the compound `O=[N+]([O-])c1c(Cl)c(Cl)cc(Cl)c1Cl`, the “activity, negative = inhibition” value is -4.47% (inactive).

As for `COCCOCCO`, the “activity, negative = inhibition” value was -18.7% [at 2.03 mM] (inactive). Take `CC(C)(O)C(=O)Nc1ccc([N+](=O)[O-])c(C(F)(F)F)c1`: the “activity, negative = inhibition” value was -27.7% (inactive). As for `OCCCBr`, the “activity, negative = inhibition” value is 1.39% (inactive). Turning to `Nc1ccc(Sc2ccc(N)cc2)cc1`, the “activity, negative = inhibition” value was 6.8% (inactive). `Nc1ccc(Cl)cc1`: the “activity, negative = inhibition” value was -19.4% (inactive). On to `CCCCC(CC)COC(=O)c1ccccc1C(=O)OCC(CC)CCCC` (stereo unspecified), for which the Potency result was “inactive”. For `CCOCCOC(C)=O`, the “activity, negative = inhibition” value is 25% (inactive). Regarding `O=[N+]([O-])/N=C1\NCCN1Cc1ccc(Cl)nc1`, the “activity, negative = inhibition” value was -17.5% (inactive). On to `C=CCC1=C(C)C(OC(=O)C2C(C=C(C)C)C2(C)C)CC1=O` (stereo unspecified), for which the Potency entry was “inactive”. The same measure, in the same setting: in the case of `C=CC(=O)NCNC(=O)C=C` it was “inactive”. On to `O=C(Nc1ccccc1-c1ccc(Cl)cc1)c1cccnc1Cl`, for which the “activity, negative = inhibition” value was -4.15% (inactive).
